Assay results taken from PubChem BioAssay AID1159580 (chemical genetic matrix, 2015).
About 2,000 (36%) of roughly 5,500 compounds were called active. About 18% were inconclusive and are not listed. Rule as the data show it: active = normalized growth mostly below about 0.91 (no sharp cut-off); inconclusive = no clear call, values can overlap the other calls; inactive = mostly above about 0.92. Some of the results follow.

Test: chemical genetic growth profiling, strain panel (AID 1159580);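 also: tested at 20 µM; growth read once vehicle control cultures reached saturation at 30 °C; 1 = growth at the plate median or of vehicle wells; lower values mean less growth of the strain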
Conditions: S. cerevisiae deletion strains, growth OD

Measured: normalized growth

Cc1ccc2c(Cl)cc(Cl)c(O)c2n1
inactive: locus YAL021C, strain ccr4, stronger effect = lower value 0.998 | locus YAL026C, strain drs2, stronger effect = lower value 1.02 | locus YAL030W, strain snc1, stronger effect = lower value 1.01 | locus YBL061C, strain skt5, stronger effect = lower value 1.02 | locus YBR009C, strain hhf1, stronger effect = lower value 1.02 | locus YBR023C, strain chs3, stronger effect = lower value 1.02 | locus YBR171W, strain sec66, stronger effect = lower value 1.04 | locus YBR231C, strain swc5, stronger effect = lower value 1.03 | locus YBR279W, strain paf1, stronger effect = lower value 1.02 | locus YCL011C, strain gbp2, stronger effect = lower value 1.01 | locus YCL016C, strain dcc1, stronger effect = lower value 1.02 | locus YCL069W, strain vba3, stronger effect = lower value 1.01 | locus YCR088W, strain abp1, stronger effect = lower value 1.02 | locus YDL005C, strain med2, stronger effect = lower value 1.02 | locus YDL040C, strain nat1, stronger effect = lower value 1.02 | locus YDR001C, strain nth1, stronger effect = lower value 1.02 | locus YDR069C, strain doa4, stronger effect = lower value 1.03 | locus YDR137W, strain rgp1, stronger effect = lower value 1.06 | locus YDR159W, strain sac3, stronger effect = lower value 1.02 | locus YDR195W, strain ref2 0.987 | locus YDR297W, strain sur2, stronger effect = lower value 1.02 | locus YDR334W, strain swr1, stronger effect = lower value 1.02 | locus YDR335W, strain msn5, stronger effect = lower value 1.01 | locus YDR392W, strain spt3, stronger effect = lower value 1.02 | locus YEL003W, strain gim4, stronger effect = lower value 1.01 | locus YEL037C, strain rad23, stronger effect = lower value 1.02 | locus YEL061C, strain CIN8 (second series), stronger effect = lower value 1.01 | locus YER015W, strain faa2, stronger effect = lower value 1.01 | locus YER016W, strain bim1, stronger effect = lower value 1.02 | locus YER111C, strain swi4, stronger effect = lower value 1.02 | locus YER155C, strain BEM2 (second series), stronger effect = lower value 1.02 | locus YFR010W, strain ubp6, stronger effect = lower value 1.01 | locus YGL167C, strain pmr1, stronger effect = lower value 1.03 | locus YGL173C, strain kem1, stronger effect = lower value 1.02 | locus YGL227W, strain vid30, stronger effect = lower value 1.05 | locus YGL240W, strain doc1, stronger effect = lower value 1.02 | locus YGL253W, strain hxk2, stronger effect = lower value 1.01 | locus YHR013C, strain ard1, stronger effect = lower value 1.04 | locus YHR027C, strain rpn1, stronger effect = lower value 1.02 | locus YHR142W, strain chs7, stronger effect = lower value 1.03 | locus YJL092W, strain hpr5, stronger effect = lower value 1.02 | locus YJL095W, strain BCK1 (second series), stronger effect = lower value 1.04 | locus YJL115W, strain asf1, stronger effect = lower value 1.03 | locus YJL129C, strain trk1, stronger effect = lower value 1.02 | locus YJL154C, strain vps35, stronger effect = lower value 1.02 | locus YJL164C, strain tpk1, stronger effect = lower value 1.02 | locus YJL166W, strain qcr8, stronger effect = lower value 1.04 | locus YJL187C, strain SWE1, stronger effect = lower value 0.999 | locus YKL160W, strain elf1, stronger effect = lower value 1.02 | locus YKR026C, strain gcn3, stronger effect = lower value 1.02 | locus YKR091W, strain srl3, stronger effect = lower value 1.02 | locus YLL001W, strain dnm1, stronger effect = lower value 1.02 | locus YLL026W, stronger effect = lower value 0.999 | locus YLL041C, strain sdh2, stronger effect = lower value 1.03 | locus YLR027C, strain aat2, stronger effect = lower value 1.02 | locus YLR221C, strain rsa3, stronger effect = lower value 1.01 | locus YLR258W, strain gsy2, stronger effect = lower value 1.02 | locus YLR262C, strain YPT6 (second series), stronger effect = lower value 1 | locus YLR320W, strain mms22, stronger effect = lower value 1.03 | locus YLR342W, strain FKS1, stronger effect = lower value 1.05 | locus YLR357W, strain rsc2, stronger effect = lower value 1.04 | locus YLR370C, strain arc18, stronger effect = lower value 1.02 | locus YLR384C, strain iki3, stronger effect = lower value 1.03 | locus YML120C, strain ndi1, stronger effect = lower value 1 | locus YMR058W, strain fet3, stronger effect = lower value 1.01 | locus YMR125W, strain sto1, stronger effect = lower value 1.02 | locus YMR129W, stronger effect = lower value 1.01 | locus YMR205C, strain PFK2, stronger effect = lower value 1.02 | locus YMR231W, strain pep5, stronger effect = lower value 1.02 | locus YNL071W, strain lat1, stronger effect = lower value 1.01 | locus YNL209W, strain ssb2, stronger effect = lower value 1.01 | locus YNL248C, strain rpa49, stronger effect = lower value 1.01 | locus YNL322C, strain KRE1 (second series), stronger effect = lower value 1.03 | locus YNR049C, strain mso1, stronger effect = lower value 1.03 | locus YOR001W, strain rrp6, stronger effect = lower value 1.02 | locus YOR070C, strain gyp1, stronger effect = lower value 1.03 | locus YOR080W, strain dia2, stronger effect = lower value 1.02 | locus YOR083W, strain WHI5, stronger effect = lower value 1.03 | locus YOR106W, strain vam3, stronger effect = lower value 1.01 | locus YOR265W, strain rbl2, stronger effect = lower value 1.01 | locus YOR270C, strain vph1, stronger effect = lower value 1.02 | locus YOR290C, strain snf2, stronger effect = lower value 1.03 | locus YPL051W, strain arl3, stronger effect = lower value 1.01 | locus YPL078C, strain atp4, stronger effect = lower value 1.01 | locus YPL106C, strain sse1, stronger effect = lower value 1 | locus YPL240C, strain hsp82, stronger effect = lower value 1.01
